Test results published in PubChem BioAssay (Tox21).
Results filed as inconclusive are left out. Unmarked numbers belong to inactive results. Calls of active or inactive are those of the source. Calls follow the shape of the dose curve; as a rule, active = well fitted cell-killing curve with a large enough effect in the repeat runs; inconclusive = weak or mixed curves; inactive = flat fitted curve, though single readings scatter.

assay: qHTS assay to identify small molecule antagonists of the estrogen related receptor (ERR) signaling pathway from Tox21 library - cell viability counter screen (AID 1224834); settings: ERR reporter cells viability, CellTiter-Fluor, 17.5 h; series mostly up to 92.4 µM; viability change, negative = cytotoxic: at the top concentration; also: nearly all actives have a fitted effect of over 30% in size
Excerpt: National Center for Advancing Translational Sciences [NCATS]
NIH Chemical Genomics Center [NCGC]
U.S. Environmental Protection Agency [EPA]
National Institutes of Environmental Health Sciences [NIEHS]
National Toxicology Program [NTP]
U.S. Food and Drug Administration [FDA]
Estrogen related receptors (ERRs), the first orphan nuclear receptors discovered, play an important role in the control of cellular energy metabolism. ERRs are required for high-energy production in response to the environmental challenges. ERR-alpha was also identified as an adverse marker for breast cancer progression; ERR-alpha-positive tumors have a poor prognosis. To screen and to identify environmental compounds that perturb the ERR signaling pathways could provide valuable information for potential therapeutic or preventive measures in the treatment of metabolic disease. To differentiate true ERR antagonists or agonist from cytotoxic substances, the assay is multiplexed with cell viability assay.
Tox21 Assay Protocol Summary:
The ERR cells were dispensed at 2,000 cells/5 ul/well in 1536-well white plates using a Multidrop dispenser. After the assay plates were incubated at a 37 C/5% CO2 incubator for 6 hours, 23 nL of compounds dissolved in DMSO, positive and negative controls or DMSO only was transferred to the assay plate by a pin tool. The plates were incubated at 37 C for 17.5 hours. 1 ul/well of CellTiter-Fluor reagent was added into the assay plates using a Flying Reagent Dispenser. After 30-minute incubation at 37 C/5% CO2, the fluorescence intensity in the plates was measured using a ViewLux plate reader.
% is scaled to controls: 0 for no effect and ±100 for the full control effect; potency is read from the fitted curve at half-maximal effect.

Compound	viability change, negative = cytotoxic	Potency
CNCC(O)c1ccc(O)c(O)c1 (stereo not given)	-2.52% [at 42.5 µM]	
CCOc1c(N2CCOCC2)cnn(C)c1=O	-2.37% [at 42.5 µM]	
CCCCN1C=CN(C)C1	0.161% [at 19 µM]	
COc1cc(-c2ccc(=O)[nH]n2)ccc1OC(F)F	0.41% [at 42.5 µM]	
CC(=O)Oc1cccc(C)c1	0.429% [at 42.5 µM]	
CC(C)[C@H]1CC[C@@H](C)CC1=O	1.08%	
O=[N+]([O-])c1ccc(/C=N\O)o1	0.36% [at 42.5 µM]	
CC(=O)c1ccc2ccccc2c1	-0.852%	
CC(C)(N)C#N	2.01%	
CC[C@H]1OC(=O)[C@H](C)[C@@H](O[C@H]2C[C@@](C)(OC)[C@@H](O)[C@H](C)O2)[C@H](C)[C@@H](O[C@@H]2O[C@H](C)C[C@H](N(C)C)[C@H]2O)[C@](C)(OC)C[C@@H](C)C(=O)[C@H](C)[C@@H](O)[C@]1(C)O	-0.0511%	
CC1OC1C1CCC2(C)OC2C1 (stereo not given)	5.67%	
O=C(CO)[C@@H](O)[C@H](O)[C@@H](O)CO	0.291% [at 42.5 µM]	
C=CC(=O)OCCCl	-1.2%	
CC(C)(C)C(=O)c1ccccc1	-3.26%	
Nc1c2c(nc3c1CCC3)CCCC2	2.09% [at 42.5 µM]	
CO/N=C(\C(=O)N[C@@H]1C(=O)N2C(C(=O)O)=C(CSc3nc(=O)c(O)nn3C)CS[C@H]12)c1csc(N)n1	4.11% [at 42.5 µM]	
CC(=O)Nc1ccc(OCC(O)CNC(C)C)cc1 (stereo not given)	2.69% [at 42.5 µM]	
C=CCCCCCCCCC(=O)OCC	7.73%	
CC(=O)N[C@H]1[C@H]([C@H](O)[C@H](O)CO)OC(C(=O)O)=C[C@@H]1N=C(N)N	0.957% [at 42.5 µM]	
O=[N+]([O-])c1cncn1CCN1CCOCC1	-0.453% [at 42.5 µM]	

Compound	viability change, negative = cytotoxic	Potency
Nc1ccn([C@@H]2O[C@H](CO)[C@@H](O)[C@@H]2O)c(=O)n1	4.4%	
CCC(=O)OCc1ccccc1	-0.351%	
[Ca+2]	0.0874%	
CCOC(=O)COC(=O)c1ccccc1C(=O)OCC	2.13%	
CCN1C=CN(C)C1C (stereo not given)	-1.25%	
CCCCCCC#CC(=O)OC	4.19%	
O=C(O)CNC(=O)c1ccccc1	6.39% [at 42.5 µM]	
CNCCO	7.8%	
O=S(=O)(O)c1cc(O)c(O)c(S(=O)(=O)O)c1	-2.34%	
NC(=O)Cc1cccc2ccccc12	-1.68%	
CC/C=C\CCOC(C)OCC (stereo not given)	-1.57% [at 42.5 µM]	
Nc1ccn([C@@H]2O[C@H](CO)[C@@H](O)C2(F)F)c(=O)n1	1.15% [at 42.5 µM]	
CCCn1cc[n+](C)c1C	-3.39%	
C[N+](C)(C)CCCCCCCCCC[N+](C)(C)C	6.04% [at 42.5 µM]	
CC(C)C(=O)OC(=O)C(C)C	1.96%	
C1CCC2=NCCCN2CC1	-4.22%	
CC1=NN(c2cc(S(=O)(=O)O)ccc2Cl)C(=O)C1N=Nc1ccccc1 (stereo not given)		48.6 µM (active)
CN1C(C)(C)CC(O)CC1(C)C	2.63%	
Cc1ncc(COP(=O)(O)O)c(C=O)c1O	-1.26% [at 42.5 µM]	
CC(C#N)(CCC(=O)O)N=NC(C)(C#N)CCC(=O)O (stereo not given)	3.85%	
